Screening data (PubChem)
Shown are actives, neighbours in structure and some others; about 3.4% of the full set was active somewhere.
TEAD-YAP inh: TEAD-YAP interaction inhibition, primary screen, TEAD-YAP interaction inhibitor project, luminescence, HEK-TIYL cells; AID 1259422, 2018; TEAD-Gal4/YAP UAS-luciferase luminescence; inhibition, % at 9.12 µM; 1.4% of 640,000 active; in the data active = inhibition above about 32%
MITF inh: MITF inhibitors, primary screen, biochemical, AlphaScreen, human | Microphthalmia-associated transcription factor (Homo sapiens), O75030 | AlphaScreen MITF homodimerization, bead proximity signal | inhibition, % at 2.6 µM | 0.91% of 650,000 active; in the data active = inhibition above about 50%
FBW7 act: FBW7 E3 ligase activators, primary screen, biochemical, AlphaScreen, human; F-box/WD repeat-containing protein 7 (Homo sapiens), Q969H0; 0.13% of 650,000 active; AID 1259310, 2017; normalized activity (activation), % at 26.1 µM; AlphaScreen FBW7–phospho-cyclin E peptide binding, activator screen; in the data active = normalized activity above about 1.9%;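 note: purified mutant Fbw7 with reduced substrate affinity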
GPR151 ag: activators of human GPR151, primary screen, cell-based, PathHunter beta-arrestin, luminescence; PathHunter beta-arrestin GPR151 cells; activation, % at 11.2 µM; 1% of 650,000 active; AID 1508602, 2020; in the data active = activation above about 4.9%
GPR151 conf act: GPR151 activators, triplicate retest, confirmation, cell-based, PathHunter beta-arrestin, luminescence; shares compounds with GPR151 ag; 6,700 tested, under 10 active; GPR151 PathHunter beta-arrestin cells, 90 min; % of EA-reagent control over plate median; activation, % at 11.2 µM;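 active = mean percent activation across replicates above the confirmation screen cutoff of 4.91%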
GPR119 ag: GPR119 activators in beta-arrestin cells, counter-screen for GPR151 activator project, cell-based, PathHunter beta-arrestin, luminescence, triplicate; activation, % at 11.2 µM; 0.3% of 6,700 active; shares compounds with GPR151 ag; AID 1508611, 2020; 90 min; 0 = compound-well median, 100 = enzyme-acceptor control;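 active = mean percent activation in the counterscreen above 29.09%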;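 note: counterscreen on off-target GPR119 to flag nonselective hits from the GPR151 activator screen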
Target sequence (Q8TDV5 whole entry, looked up): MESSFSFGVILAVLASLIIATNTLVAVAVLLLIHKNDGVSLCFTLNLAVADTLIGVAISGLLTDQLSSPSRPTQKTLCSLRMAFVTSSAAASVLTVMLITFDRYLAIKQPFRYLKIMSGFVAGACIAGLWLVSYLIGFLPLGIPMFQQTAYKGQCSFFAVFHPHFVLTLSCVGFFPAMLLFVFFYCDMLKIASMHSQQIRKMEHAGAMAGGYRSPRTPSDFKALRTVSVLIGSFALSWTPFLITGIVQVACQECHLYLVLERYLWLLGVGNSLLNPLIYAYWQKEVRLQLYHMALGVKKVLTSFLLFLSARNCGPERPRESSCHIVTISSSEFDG
Each line names hits and unclear results; the compound was inactive in the other large screens (follow-up assays come after a bar, where shown); ! = not confirmed by another sample.

COc1ccc(CN2CCOCC2)cc1OC	none
COc1cc(Nc2ccnc(N3CCc4ccccc4C3)n2)cc(OC)c1OC	GPR151 ag 6.8 | GPR151 conf act inactive | GPR119 ag inactive
COc1ccc(NC(=O)c2ccc(S(=O)(=O)N3CCc4ccccc4C3)cc2)c2ccccc12	none
CCOCCCn1c(=S)[nH]c2c(oc3ccccc32)c1=O	none
CC(CC(=O)Nc1cc([N+](=O)[O-])ccc1Cl)c1ccccc1 (stereo unspecified)	none
O=C(NCc1cccc(Oc2ccc(F)cc2)c1)c1cccnc1	none
Cc1ccc(N2C(=O)CC(Sc3ccc(F)cc3)C2=O)cc1 (stereo unspecified)	none
CO[C@@H]1COC(=O)C/C=C/[C@H](C)[C@H](OC)COC(=O)[C@H](C)COC(=O)C/C=C/[C@@H]1C	GPR151 ag 5.1 (no result: TEAD-YAP inh) | GPR151 conf act inactive | GPR119 ag inactive
O=S(=O)(CCN1CCc2nc(-c3cccnc3)nc(N3CCCC3)c2C1)c1ccccc1	GPR151 ag 8.4 | GPR151 conf act inactive | GPR119 ag inactive
COCCCn1c(=O)[nH]c2ncc(-c3ccccc3)nc21	none
COc1ccc(/C=C2/c3ccccc3-c3cc4c(C)cc(C)nc4cc32)cc1OC	GPR151 ag 5.8 | GPR151 conf act inactive | GPR119 ag inactive
CCOc1ccc(C(=O)NC(=S)Nc2ccccc2C(=O)OC)cc1[N+](=O)[O-]	none
CCCN1C(=O)c2ccc(C(=O)NC3=NCCS3)cc2C1=O	GPR151 ag 9.5 | GPR151 conf act inactive | GPR119 ag inactive
COC(=O)C1(C(F)(F)F)N=C2C(Cl)=CC(Cl)=CN2C(c2ccc(F)cc2)=N1 (stereo unspecified)	none
O=[N+]([O-])c1ccc(S(=O)(=O)NCCc2cn3ccsc3n2)cc1	none
Cc1ccc(C(=O)NCc2cccs2)cc1C	none
O=C1CCC(=O)N1CCC1=CCCCC1	none
CC(=O)c1c(C)[nH]c(C(=O)COC(=O)c2ccc(-n3nc(C)cc3C)cc2)c1C	GPR151 ag 7.7 | GPR151 conf act inactive | GPR119 ag inactive
CC(=O)N/C(=C\c1ccccc1)C(=O)NC(C)(C)C	GPR151 ag 5.6 | GPR151 conf act inactive | GPR119 ag inactive
COCCn1c(SCC(=O)NCc2ccccc2Cl)nc2cc(C(=O)OC)ccc2c1=O	none
CCOc1cc(CN2CCN(C(=O)c3cccc(Cl)c3)CC2)ccc1OC	none
CC1=C(C#N)C(=O)NC(=O)/C1=C\c1ccc(-c2cccc(C(=O)OC(C)C)c2)o1	GPR151 ag 5.0 | GPR151 conf act inactive | GPR119 ag inactive
COc1ccc(OC)c(NC(=O)C2CC2(c2cccc(C)c2)c2cccc(C)c2)c1 (stereo unspecified)	none
Cc1nn(C(=O)Cn2ccc([N+](=O)[O-])n2)c(C)c1I	GPR151 ag 5.3 | GPR151 conf act inactive | GPR119 ag inactive
O=C(NCCc1ccc(F)cc1)c1ccco1	none
COc1ccc(OC)c(C2=NNC(=NCc3ccc4c(c3)OCO4)SC2)c1	GPR151 ag 5.6 | GPR151 conf act inactive | GPR119 ag inactive
COc1cc(OC)nc(Oc2cccc(C)c2/C=N/NC(=O)c2ccccn2)n1	GPR151 ag 6.0 | GPR151 conf act inactive | GPR119 ag inactive
Nc1ccc(Oc2ccc3ccccc3c2Cl)c(Cl)c1	none
Cc1nc(CCNC(=O)c2c(F)cccc2Cl)cs1	none
COc1cccc(C(=O)COC(=O)c2cccc(NC(=O)c3ccccc3)c2)c1	GPR151 ag 6.1 | GPR151 conf act inactive | GPR119 ag inactive
Nc1nc(Nc2ccccc2)cc(-c2ccccc2)n1	none
O=C(O)c1ccc(NS(=O)(=O)/C=C/c2ccccc2)cc1	GPR151 ag 7.0 | GPR151 conf act inactive | GPR119 ag inactive
CCOC(=O)C1=C(N)n2c(s/c(=C\c3ccc(O)cc3)c2=O)=C(C#N)C1c1ccc(O)cc1 (stereo unspecified)	none
CCSC(=N)N	GPR151 ag 7.1! | GPR151 conf act inactive | GPR119 ag inactive
O=C(OCc1cccc(F)c1)c1cc(Cl)ccc1O	none
C=CCOc1cccc(C(=O)N2CCN(c3ccccn3)CC2)c1	none
O=C(CCCC(=O)OCC(=O)c1ccccc1)Nc1ccccc1	none
COCCCNc1nc(-c2ccccc2F)nc2ccccc12	GPR151 ag 6.3 | GPR151 conf act inactive | GPR119 ag inactive
C=CCn1c(=O)c2c(C)c(C)sc2n2c(Nc3ccccc3)nnc12	GPR151 ag 5.9 | GPR151 conf act inactive | GPR119 ag inactive
CN(C)c1ccc(NC2=CC(=O)N(CCc3ccccc3)C2=O)cc1	none
CNS(=O)(=O)c1cccc(C(=O)OCC(=O)C(C)(C)C)c1	GPR151 ag 7.1 | GPR151 conf act inactive | GPR119 ag inactive
NC(COP(=O)(O)O)C(=O)O (stereo unspecified)	GPR151 ag 5.5 | GPR151 conf act inactive | GPR119 ag inactive
C=CCN(CC(=O)O)S(=O)(=O)c1ccc(C)c(C)c1	GPR151 ag 6.6 | GPR151 conf act inactive | GPR119 ag inactive
O=C1CC(c2ccccc2[N+](=O)[O-])c2ccc3c(O)cccc3c2N1 (stereo unspecified)	GPR151 ag 5.3 | GPR151 conf act inactive | GPR119 ag inactive
Nc1cc(Sc2ccc(F)cc2)cc([N+](=O)[O-])c1	GPR151 ag 5.1 | GPR151 conf act inactive | GPR119 ag inactive
CCc1ccccc1-n1c(SCC(=O)NC)nnc1-c1cccnc1	GPR151 ag 7.6 | GPR151 conf act inactive | GPR119 ag inactive
COc1ccc(C2=NN(C(=O)c3cccs3)C(c3ccccc3F)C2)cc1OC (stereo unspecified)	none
CC(C(=O)N1CCC2(CC1)NC(=O)c1cccnc1N2C)n1nnc2ccccc21 (stereo unspecified)	none
CCOc1cccc(NC(=O)/C(C#N)=C\c2ccc(OCC(=O)O)c(Br)c2)c1	GPR151 ag 6.1 | GPR151 conf act inactive | GPR119 ag inactive
CC1=C(C(=O)OC(C)C)C(c2ccc(Cl)cc2)n2c(s/c(=C\c3ccc(N4CCCCC4)o3)c2=O)=N1 (stereo unspecified)	none
